Compound activity as filed in PubChem BioAssay.
Most compounds without a hit are left out; they make up all but 19% or so of the library.
IL1B secr inh: inflammasome signaling inhibition, IL-1 beta readout | THP-1 LPS/ATP IL-1B secretion, AlphaLISA, 16 h; hits give low values | activity change, % at 57.5 µM | 4.7% of 360,000 active | AID 743279; in the data active = activity change below about -50%; inconclusive = mostly about -30% to -49%
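THP-1 cells pretreated 1 hr with compounds (up to 57.5 uM final), then stimulated with LPS (250 ng/mL final) plus ATP (1.25 mM final); secreted IL-1B measured by AlphaLISA after 16 hr, decreased signal indicating inhibition.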
HT1080NT lethal: kills 2HG-producing HT-1080-NT fibrosarcoma cells; HT-1080-NT fibrosarcoma viability, CellTiter-Glo ATP luminescence, 48 h; Potency, µM (series often up to 46.1 µM), hits mostly cytotoxic; 1.6% of 360,000 active;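 also: NT is the 2HG producing partner of a matched IDH1 knockdown line; nearly all actives have a fitted effect of over 55% in size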
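750 cells/well, RPMI + 5% FBS; 2 h settle, compound pin-transfer, 48 h at 37 degrees C. CellTiter-Glo 10 min RT, luminescence. Normalized to DMSO and media-only wells.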
DT40 TDP1 CPT: DT40-hTDP1 cell growth loss with CPT; chicken DT40 Tdp1-/-;hTDP1 cells + 20 nM CPT, ATP luminescence, 48 h; Potency, µM (top dose mostly 46.2 µM), hits mostly inhibitors; 12% of 420,000 active; also: nearly all actives have a fitted effect of over 55% in size
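Cell growth measured by CellTiter-Glo luminescence after a minimum 48 h, 37 C compound exposure with 20 nM CPT in Tdp1-knockout DT40 cells stably expressing hTDP1, seeded 400/well; qHTS titration format.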
HT1080 IDH1KD tx: toxicity to HT-1080 IDH1 knockdown cells (counter line). HT-1080 IDH1 knockdown viability, ATP luminescence, 48 h. Potency, µM (series often up to 46.1 µM), usual class: cytotoxic. 2% of 360,000 active
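Using the IDH1-knockdown HT-1080 line run in the same batch and compound series as the NT line, viability after 48 h at 37 °C was determined by CellTiter-Glo luminescence and expressed as % activity.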
ELG1 DNA repair: blocks ELG1-dependent DNA repair in HEK293T cells. HEK293T ELG1-luciferase reporter, luminescence, 16 h; DNA damage induced by 5-fluorouridine. Potency, µM (series often up to 46.1 µM), hits mostly inhibitors. 2.3% of 330,000 active. AID 504467; also: nearly all actives have a fitted effect of over 55% in size
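In this reporter screen, reduction of luminescence relative to DMSO vehicle indicated activity. Compounds and 5-fluorouridine were added together to 2,000 cells per well, incubated for 16 hr at 37 °C, then developed with ONE-Glo.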
TDP1 cell noCPT: qHTS for Inhibitors of human tyrosyl-DNA phosphodiesterase 1 (TDP1): qHTS in cells in absence of CPT. Potency, µM (top dose mostly 46.2 µM), actives largely listed as inhibitors. 15% of 420,000 active. DT40 Tdp1-/- hTDP1 cells, no CPT, ATP luminescence, 48 h; also: nearly all actives have a fitted effect of over 55% in size
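Growth of hTDP1-complemented DT40 Tdp1-knockout cells is measured by ATP luminescence after at least 48 hr compound exposure at 37 °C, with DMSO substituting for the 20 nM CPT used in the parallel screen.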
Large screens that a line does not name were inactive. Unless noted, calls follow the shape of the dose curve; as a rule, active = well fitted curve in the direction sought with a large enough effect; inconclusive = small, poorly fitted or top-dose-only effect, or another doubt; inactive = no such curve, though single readings can be large; an effect the other way counts as inactive or inconclusive.

O=c1[nH]c(-c2ccc(F)cc2)nc2c1sc(=S)n2-c1ccccc1	DT40 TDP1 CPT inconclusive, ELG1 DNA repair inconclusive, TDP1 cell noCPT 6.51µM
Oc1c(C(Nc2cccc(C(F)(F)F)c2)c2ccncc2)ccc2cccnc12 (configuration not stated)	DT40 TDP1 CPT 16.4µM, HT1080 IDH1KD tx inconclusive, ELG1 DNA repair inconclusive, TDP1 cell noCPT 18.4µM
O=C(NNC1=Nc2ccccc2SC1)c1ccc(Cl)cc1	HT1080NT lethal inconclusive, DT40 TDP1 CPT 6.5µM, HT1080 IDH1KD tx inconclusive, ELG1 DNA repair 6.5µM, TDP1 cell noCPT 12µM
CCOC(=O)CN1C(C(=O)c2ccccc2)=C(OC(=O)c2ccccc2)c2ccccc2S1(=O)=O	DT40 TDP1 CPT 21µM, TDP1 cell noCPT 26µM (no result: IL1B secr inh, HT1080NT lethal, HT1080 IDH1KD tx, ELG1 DNA repair)
C/C=C1\[C@H]2C=C(C)C[C@]1(N)c1ccc(=O)[nH]c1C2	none (no result: IL1B secr inh, HT1080NT lethal, HT1080 IDH1KD tx, ELG1 DNA repair)
CN(Cc1ccco1)c1cc(-c2cccc(C#N)c2)ncn1	none (no result: IL1B secr inh, HT1080NT lethal, HT1080 IDH1KD tx, ELG1 DNA repair)
Cc1cc(C)n(CCc2nc(-c3ccc(F)cc3)cs2)n1	IL1B secr inh inconclusive, DT40 TDP1 CPT inconclusive, ELG1 DNA repair inconclusive, TDP1 cell noCPT inconclusive
Cc1ccc(C(=O)N/C(=C\c2ccc(-c3ccc(Br)cc3)o2)C(=O)NCCCN(C)C)cc1	IL1B secr inh -77.2, HT1080NT lethal inconclusive, DT40 TDP1 CPT 4.61µM, HT1080 IDH1KD tx 23.1µM, TDP1 cell noCPT 3.26µM
Cc1ccc(NC(=O)COc2ccccc2)c(NC(=O)c2ccccc2C)c1	DT40 TDP1 CPT inconclusive, TDP1 cell noCPT 20.6µM (no result: ELG1 DNA repair)
Cc1ccc(NCCC(=O)c2ccccc2)cc1Cl	DT40 TDP1 CPT 10.3µM, ELG1 DNA repair inconclusive, TDP1 cell noCPT 14.6µM
CNC(=O)CNC(=O)Nc1ccc(Cl)c(Cl)c1	none
O=C(Nc1ccc(N2CCOCC2)cc1N1CCOCC1)c1ccc(F)cc1	none
C/C(=N\NC(N)=O)c1cccc(Cl)c1	DT40 TDP1 CPT inconclusive
O=C(N/N=C/c1cccc(O)c1)c1ccccc1O	ELG1 DNA repair inconclusive
Cc1[nH]nc2c1C(C(C)c1ccccc1)C(C#N)=C(N)O2 (configuration not stated)	IL1B secr inh -86.1, DT40 TDP1 CPT inconclusive, TDP1 cell noCPT inconclusive
CCOC(=O)c1ccc(NC(=O)c2c(NCc3sccc3C)sc3c2CCCCC3)cc1	DT40 TDP1 CPT 12µM, TDP1 cell noCPT 21µM (no result: IL1B secr inh, HT1080NT lethal, HT1080 IDH1KD tx, ELG1 DNA repair)
O=C(Nc1nccs1)[C@@H]1CC=C[C@@H]2CCN(C3CCCCC3)C(=O)[C@@H]21	none (no result: IL1B secr inh, HT1080NT lethal, HT1080 IDH1KD tx, ELG1 DNA repair)
CCOc1ccc(-c2cc(C(=O)NCc3cc(OC)cc(OC)c3)[nH]n2)c(C)c1	DT40 TDP1 CPT 21µM, TDP1 cell noCPT inconclusive (no result: ELG1 DNA repair)
CC(=O)c1coc2c1cc(O)c1ccccc12	ELG1 DNA repair inconclusive
CCOc1cc(/C=N/NC(=O)c2ccncc2)cc(Cl)c1OS(C)(=O)=O	DT40 TDP1 CPT inconclusive, ELG1 DNA repair 15µM, TDP1 cell noCPT inconclusive
COc1ccccc1NC(=O)c1c(NCc2ccc(OC)c(OC)c2OC)sc2c1CCC2	DT40 TDP1 CPT inconclusive, TDP1 cell noCPT 23µM (no result: IL1B secr inh, HT1080NT lethal, HT1080 IDH1KD tx, ELG1 DNA repair)
Cc1cc(C)c(S(=O)(=O)Nc2ccccc2)c(C)c1	DT40 TDP1 CPT inconclusive, TDP1 cell noCPT inconclusive (no result: ELG1 DNA repair)
